Compound activity: PubChem BioAssay, National Center for Advancing Translational Sciences (NCATS)
SW480 rereplic: DNA re-replication induction in SW480 cells; SW480 DNA re-replication, Hoechst DNA content imaging, 48 h; Potency, µM (doses to about 46.1 µM), for the others: at the highest dose re-replication activation, hits mostly activators; 1.8% of 340,000 active; note: potency is the fitted concentration of half-maximal effect; % of control where 0% means no effect; nearly all actives have a fitted effect of over 55% in size
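250 cells/well; 23 nL cpd via pin tool; 48 hr, 37 C, 5% CO2; Hoechst 40 min; imager read of total nuclear intensity, ex 405/em 500-530 nm.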
KCNH2 WT inh: inhibitors of human wildtype KCNH2 potassium channel | Q12809 | U2OS, BacMam KCNH2, thallium flux FluxOr; stronger effect = lower value | activity change, % at 1.84 µM | 0.37% of 340,000 active | AID 720551;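 active = maximum activity change below -70%; inconclusive = maximum activity change between -70% and -50%; inactive = maximum activity change above -50%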; note: % is set by controls: 0 for no effect and ±100 for the full control effect
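U2OS cells were transduced with wild-type KCNH2 virus (2.03 x 10^8 / mL) for 4 h at room temperature, then cultured overnight at 37 C. Thallium flux was read with FluxOr dye. Rate constants were normalized to DMSO controls.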
KB-V1 MDR tox: kills drug-selected multidrug resistant KB-V1 cells. AID 1347076. KB-V1 MDR cells viability, CellTiter-Glo, 72 h. Potency, µM (series often up to 46.1 µM), actives largely listed as cytotoxic. 3.4% of 400,000 active; note: potency is the fitted concentration of half-maximal effect; % is set by controls: 0 for no effect and ±100 for the full control effect; nearly all actives have a fitted effect of over 60% in size
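In this primary screen, KB-V1 cells overexpressing P-gp are incubated with library compounds (lowest to highest concentration) for 72 h at 37 degrees C before a luminescent ATP viability read.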
KCNH2 3.1 block: inhibitors of human KCNH2 3.1 potassium channel isoform; activity change, % (tested at about 1.8 µM); U2OS KCNH2 3.1, thallium flux FluxOr; stronger effect = lower value; AID 720553; 0.95% of 340,000 active;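 active = maximum activity change below -70%; inconclusive = maximum activity change from -70% to -50%; inactive = maximum activity change above -50%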;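 note: thallium influx rate constant from kinetic fluorescence after stimulation buffer; % is set by controls: 0 for no effect and ±100 for the full control effect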
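Thallium flux read-out: FluxOr dye with Red40 quencher in HBSS/HEPES, 45 min at RT. Rate constants from kinetic reads were normalized to positive and negative DMSO controls. Cells: U2OS virally expressing the 3.1 isoform.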
KB-3-1 tox: KB-3-1 parental cell cytotoxicity | KB-3-1 viability, CellTiter-Glo ATP luminescence, 72 h | Potency, µM (highest dose often 46.1 µM), most hits filed as cytotoxic | 1.4% of 400,000 active; note: potency is the fitted concentration of half-maximal effect; % is set by controls: 0 for no effect and ±100 for the full control effect; nearly all actives have a fitted effect of over 60% in size
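Screening of KB-3-1 cells (DMEM, 10% FBS, phenol-red free) ran from lowest to highest compound concentration; after 72 h at 37 °C viability was read luminescently and curves fitted.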
MCF10A rerep: induces DNA re-replication in MCF 10a normal breast cells. Potency, µM (series often up to 46.1 µM), without a hit: top-dose activity, positive = re-replication, actives largely listed as activators. 2.9% of 350,000 active. MCF 10A DNA re-replication, Hoechst nuclear intensity, 48 h. AID 624296; note: potency is the fitted concentration of half-maximal effect; % of control where 0% means no effect; nearly all actives have a fitted effect of over 50% in size
Starred values were filed as active, the others as inactive; ! = repeats disagree. A selection: hits, their analogues and other compounds. The true share with any hit is near 7.6%. Unless noted, calls come from the whole dose curve; as a rule, active = well fitted curve in the direction sought with a large enough effect; inconclusive = small, poorly fitted or top-dose-only effect, or another doubt; inactive = no such curve, though single readings can be large; an effect the other way counts as inactive or inconclusive.

`COc1ccc(CNC(=O)CCCn2ccc3cc(S(=O)(=O)N4CCCC4)ccc32)cc1` gave SW480 rereplic 7.3µM*, KCNH2 WT inh -26, KB-V1 MDR tox inconclusive, KCNH2 3.1 block -7, KB-3-1 tox inconclusive and MCF10A rerep 21µM*.
`CCc1ccc(N/C(SCc2cccc(F)c2)=C(/C#N)C(=O)NCc2ccco2)cc1` gave SW480 rereplic inconclusive, KCNH2 WT inh 5, KB-V1 MDR tox inconclusive, KCNH2 3.1 block -11, KB-3-1 tox inactive and MCF10A rerep 16%.
Screening COc1ccc(-c2nn(-c3ccccc3)cc2CN(C)CCn2ccnc2C)c(F)c1 returned SW480 rereplic 0%, KCNH2 WT inh 13, KB-V1 MDR tox 9.2µM*, KCNH2 3.1 block 0, KB-3-1 tox inactive and MCF10A rerep 2%.
`O=C(OCn1ncc(Br)c(Br)c1=O)c1ccccc1Cl` gave SW480 rereplic 5.6µM*, KCNH2 WT inh 7, KB-V1 MDR tox 5.8µM*, KCNH2 3.1 block -8, KB-3-1 tox 18µM* and MCF10A rerep 7.9µM*.
Nc1cc(N)cc(N)c1 was read as KB-V1 MDR tox inactive and KB-3-1 tox inactive.
Cc1ccc(NC(=S)NNC(=S)Nc2ccc(C)cc2C)cc1 was read as SW480 rereplic 26%, KCNH2 WT inh 1, KB-V1 MDR tox 4.6µM*, KCNH2 3.1 block -15, KB-3-1 tox 1µM* and MCF10A rerep 21%.
Screening NC(N)=N/N=C/c1ccc(OCc2ccccc2)c(OCc2ccccc2)c1 returned SW480 rereplic 21%, KCNH2 WT inh 14, KB-V1 MDR tox inactive, KCNH2 3.1 block -21, KB-3-1 tox inconclusive and MCF10A rerep 12µM*.
`CCOC(=O)C1CCN(c2ncnc3cc(OC)c(OC)cc23)CC1` gave SW480 rereplic -1%, KCNH2 WT inh 2, KB-V1 MDR tox inactive, KCNH2 3.1 block 6, KB-3-1 tox inactive and MCF10A rerep -1%.
`COc1ccc(C)cc1NC(=O)c1nnn(Cc2cccc(C(F)(F)F)c2)c1N` gave SW480 rereplic 11%, KCNH2 WT inh -6, KB-V1 MDR tox inactive, KCNH2 3.1 block 0, KB-3-1 tox inconclusive and MCF10A rerep 2.1µM*.
For COc1ccc(C(=O)N2CCNC(=O)C2)cc1S(=O)(=O)Nc1ccc(Br)cc1 the results were SW480 rereplic 5%, KCNH2 WT inh 10, KCNH2 3.1 block 5 and MCF10A rerep 4%.
Screening COc1ccc(CC2C(=O)NC(C)C(=O)N(C)C3Cc4ccc(cc4)Oc4cc(ccc4O)CC(C(=O)NC(C)C(=O)NC(C)C(=O)N2C)N(C)C3=O)cc1 (stereo not given) returned SW480 rereplic 4.6µM*, KCNH2 WT inh 6, KB-V1 MDR tox inactive, KCNH2 3.1 block -13, KB-3-1 tox 0.23µM* and MCF10A rerep inconclusive.
COc1ccc(C(=O)Nc2ccc3[nH]c(-c4cccc(OC)c4)cc(=O)c3c2)cc1 was read as SW480 rereplic 0.65µM*, KCNH2 WT inh -11, KB-V1 MDR tox inactive, KCNH2 3.1 block -18, KB-3-1 tox 0.73µM* and MCF10A rerep 0.58µM*.
Cc1cc(C)c(OCC(=O)Nc2ccccc2N2CCCCC2)c(C)c1 was read as SW480 rereplic inconclusive, KCNH2 WT inh 2, KB-V1 MDR tox 16µM*, KCNH2 3.1 block -9, KB-3-1 tox inactive and MCF10A rerep 17%.
`COc1ccc(N2C(=O)c3ccc(C(=O)OC(C)C)cc3C2=O)cc1` gave SW480 rereplic inconclusive, KCNH2 WT inh -10, KB-V1 MDR tox inactive, KCNH2 3.1 block 9, KB-3-1 tox 18µM* and MCF10A rerep inconclusive.
Screening OC(CN1CCCC1)c1ccccc1 (stereo not given) returned KB-V1 MDR tox inactive and KB-3-1 tox inactive.
For COC(=O)c1c(NC(=O)c2ccccc2)sc(Cc2ccccc2)c1C the results were SW480 rereplic 10%, KCNH2 WT inh -4, KB-V1 MDR tox 13µM*, KCNH2 3.1 block -1, KB-3-1 tox inactive and MCF10A rerep inconclusive.
